The source of these data is PubChem BioAssay (NCI).

Several values for one entry are separate records, joined by “and”; a condition that tells them apart may be missing. Equal values may be shown once. The panel holds about 83,000 compounds, 20% with a hit somewhere; the sample as a whole holds those more often.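 96-well plates, one dose, 48 hours. Percent growth reported; active if below 10.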 Values without a mark were called inactive. Activity calls are given as the source filed them.

The experiment deals with SK-MEL-28 melanoma. Description: NCI-60 one-dose screen, 48 h (100 = growth as untreated, 0 = no growth, -100 = all killed). As to conditions: 10 µM unless noted. The procedure:
Growth inhibition of the SK-MEL-28 human tumor cell line is measured as a screen for anti-cancer activity. Cells are grown in 96 well plates and exposed to the test compound for 48 hours. Compounds are tested at a single concentration, which is 10^-5 M for most compounds. The reported endpoint is percent growth (GI% or GIPRCNT), where numbers from 0 - 100% represent growth inhibition, and numbers from -100% - 0 represent cell death. For example, a value of 40 represents 60% growth inhibition. A value of 0 means no net growth occurred over the course of the experiment. A value of -40 indicates 40% of cells at the beginning of the experiment died by the end of the experiment. A value of -100 means all cells are dead at the end of the experiment.
NCI-60 Human Tumor Cell Lines Screen was performed using the standard one-dose NCI protocol, which is described in more detail at https://dtp.cancer.gov/discovery_development/nci-60/default.htm.
Compounds with GIPRCNT values below 10 were considered active. Activity score was based on GIPRCNT using the following formula: […]
Score is 0 for GIPRCNT values of 100 or above, 50 for GIPRCNT values of 0, and 100 for GIPRCNT values of -100.
For the molecule `Cc1ccc(S(=O)(=O)Nc2ccc(-c3ccc4c(c3)NC(=O)/C4=C\c3ccc[nH]3)cc2)cc1`, the growth is 95.9%.

As to `COc1ccc2ccccc2c1/C=C1\SC(=Nc2ccc(O)cc2)NC1=O`, the growth is 52.7%.

Consider `OC(c1ccccc1)(c1ccccc1)C1CCN(c2ccc3nnc(Cl)n3n2)CC1`, for which the growth was 52.2%.

Turning to `COc1ccc(N=Nc2c(N)nn3c(-c4cc5cc(Br)ccc5oc4=O)ccnc23)cc1`, the growth is 28.8%.

For `CS(=O)(=O)Nc1cc(-c2ccc3ncnc(Nc4ccc(OCc5cccnc5)c(Cl)c4)c3c2)cnc1Cl`, the growth was -6.84% (active).

For `Cc1cc(=O)oc2cc(OCC(O)CNN3C(=O)c4cccc5c(N6CCN(C)CC6)ccc(c45)C3=O)ccc12` (stereo not given), the growth was -17.3% (active).

On to `COc1ccc(NC(=O)CSc2nnc(-c3ccc(-c4nc5ccc(Cl)cc5[nH]4)cc3)o2)cc1`, for which the growth was -76% (active).

With `Cc1ccc2c(c1)nc(-c1ccccc1)n2CC(=O)N=Nc1c(O)[nH]c2ccc(Cl)cc12`, the growth is -71.7% (active).

As to `COc1c(B(O)O)cc(F)cc1-c1nc2c(F)cc3[nH]ncc3c2c2c1CCCC2`, the growth was 25.7%.

Take `Cc1ccc(O)cc1Nc1nc(SCCN2CCOCC2)nc2c1cnn2CC(Cl)c1ccc(Br)cc1` (stereo not given): the growth is 17.1%.

In the case of `O=C1/C(=C/c2cnc(-c3ccccc3)s2)SC(=S)N1Cc1ccc2c(c1)OCO2`, the growth is 103%.

For `Cc1ccc(C(=O)Nc2ccc(-n3ccnc3)c(C(F)(F)F)c2)cc1C#Cc1cnc2cccnn12`, the growth was -10.8% (active).

For `COc1cc2cc(C(=O)N3C[C@@H](CCl)c4c3cc(OC(=O)N(CCC(=O)N3CCN(C)CC3)[C@H]3CCSSC3)c3ccccc43)[nH]c2c(OC)c1OC`, the growth is -94.1% (active).

On to `S=C(Nc1ccc(OCc2nc3ccc(Cl)cc3[nH]2)cc1)NC1CCCCC1`, for which the growth was 0.982% (active).

Consider `COc1ccc2[nH]c(=O)cc(-n3ncc(C(=O)/C=C/c4cc(OC)c(OC)c(OC)c4)c3C)c2c1`, for which the growth is -77.1% (active).

As to `CNS(=O)(=O)N1CCc2c(Br)c3c(c(OC)c2C1CCc1ccccc1)OCO3` (stereo not given), the growth was -77.9% (active).

Consider `COc1ccc(NC(=O)Nc2nc3ccc([N+](=O)[O-])cc3s2)cc1`, for which the growth was 47.7%.

Regarding `Fc1ccc(N2CC(Cn3c(C(F)(F)F)cc4c(Cl)ncnc43)C2)c(F)c1`, the growth was -89.8% (active).

In the case of `CN(C)c1nc(NCCNS(=O)(=O)c2ccc(C(=O)/C=C/c3ccccc3)cc2)nc(N2CCOCC2)n1`, the growth is 88%.

With `Cn1cc(-c2cc(N)n3nc(-c4c[nH]c5ccccc45)cc3n2)c2cc(F)ccc21`, the growth was 77.5%.

In the case of `Nc1nc(-c2ccccc2)c(N=Nc2ccc(Cl)cc2Cl)s1`, the growth was -55.8% (active).

For `O=C(CSc1nnc(-c2ccc(-c3nc4ccccc4[nH]3)cc2)o1)Nc1ccc(Cl)cc1`, the growth is -85% (active).

As for `COC(=O)CSC1=C(C)C(=O)C(OC)=C(OC)C1=O`, the growth is 104%.

With `CCc1ccccc1NC(=O)N/C(N)=N/c1nc2ccccc2s1`, the growth is 38%.

For `CC[C@]12C=CCN3CC[C@@]4(c5ccc(OC)cc5N(C)[C@H]4[C@@](O)(C(=O)OC)[C@@H]1OC(=O)CCCC[P+](c1ccc(F)cc1)(c1ccc(F)cc1)c1ccc(F)cc1)[C@@H]32`, the growth was -54.9% (active).

As to `COc1ccc2c(c1)C(Sc1ccc(Cl)cc1)c1c(nc(N)c(C#N)c1N)O2` (stereo not given), the growth was 99.8%.

For `NC1(c2ccc(-c3ccc4ncnc(NCc5ccccc5)c4c3)cn2)COC1`, the growth is 104% and 107%.

Take `CC(C)(C)C(=O)C1CC(C#N)=C2C=Cc3c(ccc4ccccc34)N21` (stereo not given): the growth is 106%.

With `S=C(Nc1ccccc1)Nc1ccc(OCc2nc3ccc(Cl)cc3[nH]2)cc1`, the growth was 87.9%.

Regarding `FC(F)(F)c1cc2c(Cl)ncnc2n1CCC1CCOCC1`, the growth was -0.403% (active).

In the case of `CN(C)CCCNC(=S)Nc1ccc(/C=C/c2ccc(Cl)cc2)cc1`, the growth was -97.6% (active).

`COc1ccc(NC(=O)Cn2c(/C=C/c3cccc(Br)c3)nc3ccccc3c2=O)cc1`: the growth was 70.2%.

Consider `CC[C@]12C=CCN3CC[C@]4(C(=C(C(=O)OC)C1)Nc1cc(OC)c([C@@H]5[C@H]6O[C@H]6[C@@]6(CC)CC(C(=O)OC)=C7Nc8cc(O)ccc8[C@@]78CCN5[C@@H]68)cc14)[C@@H]32`, for which the growth is -21.8% (active).

Turning to `O=C(c1ccc(Cl)cc1)C1[C@H](c2ccccc2Cl)[C@@H](c2ccccc2)NC12C(=O)Nc1ccccc12` (stereo not given in full), the growth is -57.3% (active).

Consider `COc1nc(N)ncc1-c1ccc2ncnc(N3CCc4cc(F)c(Cl)cc43)c2c1`, for which the growth was 31.3%.

Take `COC(=O)c1cccc(Oc2ccc(NC(=O)Nc3cc(C(F)(F)F)ccc3F)cc2)c1`: the growth is 88.7%.

With `CCCn1c(NC(=O)c2cccc(C(N)=O)c2)nc2cc(CN3CCCCC3)ccc21`, the growth was 112%.

In the case of `COc1ccc(-c2nc3ccc(-c4nnc(SCc5ccccc5)o4)cc3[nH]2)cc1`, the growth was -36.3% (active).

`CC(=O)Nc1ccc(S(=O)(=O)Nc2ccc(-c3ccc4c(c3)NC(=O)/C4=C\c3ccc[nH]3)cc2)cc1`: the growth was 83.6%.

For `CN1CCN(C(=O)CCN(C(=O)Oc2cc3c(c4ccccc24)[C@H](CCl)CN3C(=O)c2cc3cc(OCCCN4CCC4)ccc3[nH]2)[C@H]2CCSSC2)CC1`, the growth was -89.2% (active).
